Source: PubChem BioAssay (NCATS)
Results filed as inconclusive are left out. Where a call stands in place of a potency, no number is given. The source made the active and inactive calls. Calls come from the whole dose curve; as a rule, active = well fitted cell-killing curve with a large enough effect; inconclusive = small, poorly fitted or top-dose-only effect; inactive = flat fitted curve, though single readings scatter.

Assay: KB-8-5-11 Cancer Cell Toxicity qHTS against the NCATS CANVASS Library (AID 1347364); note: nearly all actives have a fitted effect of over 75% in size
Details: KB-8-5-11 MDR cells viability, CellTiter-Glo, 72 h; series mostly up to 46.1 µM
Description: Natural products and their derivatives continue to be wellsprings of nascent therapeutic potential. However, many laboratories have limited resources for biological evaluation, leaving their previously isolated or synthesized compounds largely or completely untested. To address this issue, the Canvass library of natural products was assembled (https://tripod.nih.gov/canvass), in collaboration with academic and industry researchers, for quantitative high-throughput screening (qHTS) across a diverse set of cell-based and biochemical assays. The pure (>85% purity by liquid chromatography/mass spectrometry [LC/MS]) Canvass library of 346 natural products were submitted by 45 academic laboratories and companies around the world. We collected pure natural products to circumvent deconvolution and structure elucidation due to time and resource limitations. The library was formatted into 1536-well plates and evaluated in 50 qHTS (in an 11-pnt concentration series) bioassays with broad scope of disease-relevant mechanisms. The resulting data set from 50 different assays was then systematically analyzed to identify overall trends and specific natural products with interesting biological activities. Reported herein are the results of each individual qHTS and their corresponding assay protocol. […] National Center for Advancing Translational Sciences (NCATS), Rockville, MD National Institute of Health (NIH), Bethesda, Maryland
Cancer Cell Toxicity qHTS protocol 1. In a 1536 well, tissue culture treated white solid bottom plates (Corning 7494), 5 uL of KB-8-5-11 cell solution (final concentration of 500 cells / well) was dispensed using the Multidrop Combi dispenser (Thermo Fisher Scientific) into columns 3-48, rows 1-32. DMEM + 10% FBS + 100 U/mL penicillin / 100ug/mL streptomycin media solution was dispensed into column 1-2, row 1-32 also using the Multidrop Combi dispenser. For follow-up confirmation, KB 8-5-11 was also plated in medium supplemented with 1uM tariquidar. 2. Control and Compounds were pin transferred (~23nL volume) to the assay plates via Wako Pin-tool (Wako Automation, Richmond VA) equipped with a 1536 pin head. The compounds were transferred to columns 5-48 resulting in a final concentration ranging from 0.17 nM to 103 uM. Dose response titration of Bortezomib was pin transferred into column 3, rows 1-32 (2mM; 1:2 dilution; 16 points; n = 2) resulting to a final concentration range of 0.3nM - 9.2uM. 3. The assay plates were further incubated in the at 37C, 5% CO2, 95% Rh for 72 hr. 4. After incubation, 2.5uL of CellTiter-Glo reagent (Promega) was added to the assay plates (column 1-48, rows 1-32) using the Multidrop Combi dispenser. 5. The assay plates were incubated at room temperature for 10 minutes. 6. Luminescence signal was acquired via the ViewLux plate reader (PerkinElmer) using a clear emission filter, 1 sec exposure, and 1x binning settings.
Potency is the fitted concentration of half-maximal effect.

Q: Which Potency does the source give for `CN(C)Cc1c[nH]c2ccccc12` here?
A: Its Potency is “inactive”.

Q: For `CCC[C@H]1CC[C@H]2[C@H](C)CCC[C@H]2N1`, which Potency is on record?
A: Its Potency is “inactive”.

Q: With `CC[N@@+]1([O-])C[C@]2(C)CC[C@@H](O)[C@@]34C5C[C@H]6CC[C@@]5(C(C[C@H]23)C41)[C@H](O)[C@@]6(O)CO` (stereo not given in full) as the compound, how does the Potency read?
A: Its Potency is “inactive”.

Q: For `O=C(c1ccccc1O)c1[nH]c(Cl)c(Cl)c1-n1c(C(=O)c2ccccc2O)cc(Cl)c1Cl`, which Potency is on record?
A: Its Potency is 2.64 µM (active).

Q: Which Potency does the source give for `CC1=CC2CC[C@@H]3[C@@H](C)C[C@H](C)[C@@H](C1)N23` (stereo not given in full) here?
A: Its Potency is “inactive”.

Q: Which Potency does the source give for `CNCCc1ccc(O)cc1` here?
A: Its Potency is “inactive”.

Q: With `CO[C@@H](/C=C/CC/C=C/C(=O)O)[C@@H](O)[C@H](C)/C=C(\C)[C@@H](O)[C@H](C)C(=O)CCCC1CC(=O)NC(=O)C1` as the compound, how does the Potency read?
A: Its Potency is “inactive”.

Q: With `C=C1[C@@H](C)[C@H]2[C@H](Cc3ccccc3)NC(=O)[C@]23OC(=O)/C=C/[C@H](O)CCC[C@@H](C)C/C=C/[C@H]3[C@@H]1O` as the compound, how does the Potency read?
A: The Potency was 9.35 µM (active).

Q: For `NCCc1ccccc1`, which Potency is on record?
A: The Potency was “inactive”.

Q: Which Potency does the source give for `C[C@@H]1CC[C@@H](c2ccoc2)N2C[C@@]3(CC[C@@H]12)CS[C@@]1(CC[C@H]2[C@H](C)CC[C@@H](c4ccoc4)N2[C@@H]1O)C3` here?
A: Its Potency is 8.33 µM (active).

Q: Which Potency does the source give for `CCN1C[C@]2(C)CC[C@@H](O)[C@]34C1[C@H](C[C@H]23)C12CCC(CC14)[C@](O)(CO)[C@H]2O` (stereo not given in full) here?
A: Its Potency is “inactive”.

Q: With `CC1=CC(=O)C2=C(C)C[C@H](O)[C@@H]3[C@H](OC(=O)[C@@H]3C)[C@@H]12` as the compound, how does the Potency read?
A: The Potency was “inactive”.

Q: For `CCN1C[C@]2(C)CC[C@H](O)[C@]34C1C(C[C@H]23)[C@@]12CC[C@H](CC14)[C@](O)(COC(=O)c1ccc(OC)c(OC)c1)[C@H]2O` (stereo not given in full), which Potency is on record?
A: Its Potency is “inactive”.

Q: Which Potency does the source give for `CO[C@H](c1ccccc1)[C@H]1NC(=O)C(C)NC(=O)C(C[C@@H](C)CO)N(C)C(=O)[C@@H](C(O)c2cn(C(C)(C)C3CO3)c3ccccc23)NC(=O)C(C(C)C=C(C)C)NC(=O)C(CC(C)C)N(C)C(=O)C(C(C)C)NC1=O` (stereo not given in full) here?
A: The Potency was “inactive”.

Q: Which Potency does the source give for `CCCC[C@@H]1CC[C@H]2CCCC(CCC)N12` (stereo not given in full) here?
A: Its Potency is “inactive”.

Q: For `COC(=O)C1=C2Nc3ccccc3[C@@]23CCN2CC(C(C)=O)C1C[C@H]23` (stereo not given in full), which Potency is on record?
A: The Potency was “inactive”.

Q: Which Potency does the source give for `CC(=O)N[C@H]1CCN2CCC[C@H]12` here?
A: The Potency was “inactive”.

Q: Which Potency does the source give for `CCC(=O)CCCCC[C@@H]1NC(=O)[C@H]2CCCCN2C(=O)[C@H]([C@@H](C)CC)NC(=O)[C@H](Cc2cn(OC)c3ccccc23)NC1=O` here?
A: Its Potency is 13.2 µM (active).

Q: For `CO[C@@H](/C=C/CC/C=C/C(=O)O)[C@@H](O)[C@H](C)[C@@H](O)/C(C)=C/[C@H](C)C(=O)CCCC1CC(=O)NC(=O)C1`, which Potency is on record?
A: Its Potency is “inactive”.

Q: Which Potency does the source give for `CNCCc1c[nH]c2ccccc12` here?
A: The Potency was “inactive”.

Q: With `CN1C(=O)[C@]23CC4C(C)(C)[C@@]5(C[C@@]41CN2CC[C@@]3(C)O)C(=O)Nc1c5ccc2c1OC=CC(C)(C)O2` (stereo not given in full) as the compound, how does the Potency read?
A: Its Potency is “inactive”.

Q: For `COc1ccc2c3c([nH]c2c1)C(C)=NCC3`, which Potency is on record?
A: Its Potency is “inactive”.

Q: Which Potency does the source give for `C[C@]12CC(O)C3[C@@H](CCC4C[C@@H](O)CC[C@@]43CO)[C@@]1(O)CCC2C1=CC(=O)OC1` (stereo not given in full) here?
A: The Potency was “inactive”.

Q: Which Potency does the source give for `C/C=C1/CN2CC[C@]34C(=Nc5ccccc53)[C@@H]2C[C@@H]1[C@H]4C(=O)OC` here?
A: Its Potency is “inactive”.

Q: With `COc1ccc2c(c1)[nH]c1c(C)nccc12` as the compound, how does the Potency read?
A: The Potency was 38.2 µM (active).

Q: For `c1ccc2c3c([nH]c2c1)CNCC3`, which Potency is on record?
A: Its Potency is “inactive”.

Q: With `COc1ccc(C23Oc4cc(OC)cc(OC)c4[C@](O)([C@H](c4ccccc4)C2C(=O)NCCCCNC(=O)c2ccccc2)[C@@H]3O)cc1` (stereo not given in full) as the compound, how does the Potency read?
A: Its Potency is “inactive”.

Q: With `CC[C@@H]1CN2CC[C@@]3(O)C(=Nc4cccc(OC)c43)[C@@H]2C[C@@H]1/C(=C\OC)C(=O)OC` as the compound, how does the Potency read?
A: Its Potency is “inactive”.

Q: With `CNCCc1ccccc1` as the compound, how does the Potency read?
A: Its Potency is “inactive”.

Q: Which Potency does the source give for `CC=C1CN(C=O)[C@H]2C[C@@H]1[C@@H](C(=O)OC)[C@@]13CCOC21Nc1ccccc13` (stereo not given in full) here?
A: The Potency was “inactive”.
